Sm TGR inh: qHTS Assay for the Inhibitors of Schistosoma Mansoni Peroxiredoxins | Schistosoma mansoni thioredoxin glutathione reductase (TGR), Q962Y6 | AID 485364, 2010 | purified TGR, DTNB reduction, TNB absorbance 405 nm | Potency, µM (series often up to 114 µM), inactives show at the top dose activity change, negative = inhibition, hits mostly inhibitors | 360,000 compounds, 3% hits; further: potency means the concentration at half of the fitted maximal effect; on the % scale 0 is the no-effect control and ±100 the full control effect; nearly all actives have a fitted effect of over 60% in size
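Kinetic colorimetric format: TGR-catalysed, NADPH-driven DTNB reduction monitored via TNB absorbance. Enzyme dispensed at 20 nM; compound exposure 15 min at room temperature before reaction start.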
FBPA Giardia inh: qHTS Assay for Inhibitors of Fructose-1,6-bisphosphate Aldolase from Giardia Lamblia | purified Giardia FBPA | Potency, µM (highest dose often 59.6 µM), without a hit: top-dose activity, negative = inhibition, most hits filed as inhibitors | A8B2U2 | 290,000 compounds, 0.71% hits; further: potency means the concentration at half of the fitted maximal effect; on the % scale 0 is the no-effect control and ±100 the full control effect; nearly all actives have a fitted effect of over 55% in size
Target sequence (A8B2U2 whole entry, looked up): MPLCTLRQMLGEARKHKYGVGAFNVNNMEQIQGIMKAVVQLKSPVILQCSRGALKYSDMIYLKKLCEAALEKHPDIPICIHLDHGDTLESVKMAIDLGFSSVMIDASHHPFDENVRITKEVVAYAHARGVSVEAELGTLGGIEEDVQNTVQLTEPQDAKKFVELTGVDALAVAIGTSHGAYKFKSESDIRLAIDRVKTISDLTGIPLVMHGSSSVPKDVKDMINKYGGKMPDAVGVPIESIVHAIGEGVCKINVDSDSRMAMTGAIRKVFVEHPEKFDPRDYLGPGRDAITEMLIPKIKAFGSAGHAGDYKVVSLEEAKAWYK
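40 nM FBPA preincubated 10 min at RT with compound (up to 57.5 uM final), then substrate plus GAPDH/TPI/NAD/arsenate coupling and diaphorase/resazurin added. Fluorescence read after 20 min at RT, 525/598 nm.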
LmPK inhibitor: qHTS Assay for Inhibitors of Leishmania Mexicana Pyruvate Kinase (LmPK). 290,000 compounds, 0.37% hits. purified LmPK, Kinase-Glo ATP luminescence, 1 h. Q27686. AID 1721, 2009. Potency, µM (titrated, usually from 57.5 µM), for the others: top-dose activity change, negative = inhibition, hits mostly inhibitors; further: potency means the concentration at half of the fitted maximal effect; on the % scale 0 is the no-effect control and ±100 the full control effect
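Purified LmPK (0.1 nM) with 0.5 mM PEP and 0.1 mM ADP in imidazole buffer pH 7.2 with MgCl2/KCl, 1 h at room temperature. ATP formed was read by luciferase luminescence and normalized to no-enzyme and uninhibited controls.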
Shiga toxin inh: A qHTS for Small Molecule Inhibitors of Shiga Toxin. inhibition, % at 38.7 µM. 290,000 compounds, 9.2% hits. Vero cells, Shiga toxin protein synthesis inhibition reporter; in the data active means inhibition mostly above about 28%, no sharp cut-off; inactive means mostly below about 43%; further: 0% is about no effect
TbPYK inhibitor: qHTS of Trypanosoma Brucei Inhibitors. AID 624173, 2012. pyruvate kinase (Trypanosoma brucei), Q57TT1. Potency, µM (top dose mostly 76.8 µM), for the others: top-dose activity, negative = inhibition, most hits filed as inhibitors. 410,000 compounds, 0.12% hits. TbPYK enzyme, Kinase-Glo Plus ATP luminescence, 45 min; further: potency means the concentration at half of the fitted maximal effect; on the % scale 0 is the no-effect control and ±100 the full control effect; nearly all actives have a fitted effect of over 50% in size
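ADP (130 uM final) triggers the TbPYK reaction after compound addition; incubation is 45 min at room temperature. Kinase-Glo Plus is then added and luminescence imaged. Normalized data are fitted to concentration-effect curves.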
CHX counter: Cycloheximide Counterscreen for Small Molecule Inhibitors of Shiga Toxin | cell reporter, cycloheximide protein synthesis inhibition counterscreen | max response, % | 300,000 compounds, 12% hits | AID 2314, 2010; in the data active means max response mostly above about 13%, no sharp cut-off; inactive means mostly below about 14%; further: read at 38.3 µM for the half of the compounds with a filed dose; 0% is about no effect
An asterisk follows results filed as active. Only a selection was taken, and hits are over-represented in it overall. Unless noted, the call rests on the fitted dose curve; in most records, active means well fitted curve in the direction sought with a large enough effect; inconclusive means small, poorly fitted or top-dose-only effect, or another doubt; inactive means no such curve, though single readings can be large; an effect the other way counts as inactive or inconclusive.

Screening Cc1noc(C)c1NC(=O)N(C)C[C@H]1Oc2ccc(NC(=O)Cc3ccccc3)cc2C(=O)N([C@H](C)CO)C[C@@H]1C returned TbPYK inhibitor -0.8%.
Screening Cc1ccc(-n2nc(C)c(NC(=O)CCl)c2C)cc1 returned Sm TGR inh 50.1µM*, FBPA Giardia inh 2.2%, LmPK inhibitor 5.2%, Shiga toxin inh 9.7, TbPYK inhibitor -7.5% and CHX counter -1.0.
For Cc1ccc(CNC(=O)Cn2ccn(-c3ccc(C)c(C)c3)c(=O)c2=O)cc1 the results were Sm TGR inh -5.0% and TbPYK inhibitor -2.9%.
For COc1ccc(N2C(=O)CC(n3c(CCCCO)nc4ccccc43)C2=O)cc1 (stereo not drawn) the results were Sm TGR inh 8.91µM*, FBPA Giardia inh 0.3%, LmPK inhibitor 0.2%, Shiga toxin inh -17.8, TbPYK inhibitor -7.7% and CHX counter -1.8.
O=C(c1cccc(Oc2ccccc2)c1)N1CCOCC1 was read as Sm TGR inh -2.8%, LmPK inhibitor -1.0%, Shiga toxin inh 5.8, TbPYK inhibitor -7.8% and CHX counter 1.5.
`Cc1cc(-c2nnc(SCc3ccccn3)o2)no1` gave Sm TGR inh 6.5%, FBPA Giardia inh 5.9%, LmPK inhibitor 0.0%, Shiga toxin inh 19.3, TbPYK inhibitor -8.6% and CHX counter 11.9.
`O=c1c2ccccc2cnn1-c1ccc(Cl)cc1` gave Sm TGR inh 9.1%, FBPA Giardia inh -10.2%, LmPK inhibitor -15.9%, Shiga toxin inh 93.0*, TbPYK inhibitor 7.7% and CHX counter 35.5*.
CC1=C(C(=O)N(C(C)C)C(C)C)CC(CC(=O)NCCN2CCOCC2)C(=O)N1Cc1ccccc1 (stereo not drawn) was read as TbPYK inhibitor 15.1%.
Screening Cc1ccc(NC(=O)CCc2c(C)nc3nc(C)nn3c2C)c(Cl)c1 returned Sm TGR inh -2.2% and TbPYK inhibitor -0.2%.
For Cc1[nH]n(-c2ccccc2)c(=O)c1/C=C1/C=c2ccccc2=N1 the results were Sm TGR inh -4.7%, FBPA Giardia inh 2.8%, LmPK inhibitor 3.3%, Shiga toxin inh 17.2, TbPYK inhibitor 3.2% and CHX counter 17.2*.
Cc1cc(C)c2nc(N3C(=O)C(O)=C(C(=O)c4ccco4)C3c3ccco3)sc2c1 (stereo not drawn) was read as Sm TGR inh inconclusive, FBPA Giardia inh -22.2%, LmPK inhibitor 4.7%, Shiga toxin inh 25.8, TbPYK inhibitor -10.0% and CHX counter 1.8.
CCc1nnc(NC(=O)CCC(=O)N2CCN(S(=O)(=O)c3ccc(OC)cc3)CC2)s1 was read as Sm TGR inh -11.2%, FBPA Giardia inh 4.1%, LmPK inhibitor -1.9%, Shiga toxin inh -19.7, TbPYK inhibitor -1.0% and CHX counter -3.7.
Screening CC(C)Cc1nn2c(=O)cc(COC(=O)c3cccc(NC(=O)c4cccs4)c3)nc2s1 returned Sm TGR inh 4.0% and TbPYK inhibitor 0.3%.
Screening CCCCCc1ccc(-c2ccc(/C=C/C(N)=O)cc2)nc1 returned Sm TGR inh -1.3%, FBPA Giardia inh 1.7%, LmPK inhibitor 1.1%, Shiga toxin inh 67.4*, TbPYK inhibitor -1.1% and CHX counter 55.8*.
COc1cccc(C(=O)OCC(=O)c2ccc(Br)s2)c1 was read as Sm TGR inh -3.6%, LmPK inhibitor -7.8%, Shiga toxin inh 88.3*, TbPYK inhibitor 0.3% and CHX counter 52.9*.
`CCN1CCc2c(sc(-n3cccc3)c2C(CCC(C)C)NC(=O)NCCC(=O)OC)C1` (stereo not drawn) gave Sm TGR inh inconclusive and TbPYK inhibitor -4.5%.
For COc1ccc(-c2cn3cccnc3n2)cc1F the results were Sm TGR inh 1.7%, FBPA Giardia inh 3.4%, LmPK inhibitor -8.7%, Shiga toxin inh 51.3*, TbPYK inhibitor -4.3% and CHX counter 43.8*.
For CS(=O)(=O)N1CCN(c2ccc(NC(=S)NC(=O)c3ccc4c(c3)OCO4)cc2)CC1 the results were Sm TGR inh inconclusive, FBPA Giardia inh 0.3%, LmPK inhibitor 2.4%, Shiga toxin inh -12.0, TbPYK inhibitor 1.4% and CHX counter -2.0.
O=C(Nc1ccc(Cl)cc1Cl)c1ccc(-c2ccccc2)cc1 was read as Sm TGR inh -6.1%, FBPA Giardia inh 2.5%, LmPK inhibitor -3.3%, Shiga toxin inh 9.3, TbPYK inhibitor -0.1% and CHX counter -2.7.
For CC(C)n1c(=NC(=O)c2ccco2)c(C#N)cc2c(=O)n3ccccc3cc21 the results were Sm TGR inh 44.7µM*, FBPA Giardia inh 1.8%, LmPK inhibitor -1.7%, Shiga toxin inh 13.3, TbPYK inhibitor -8.3% and CHX counter -1.7.
COc1cccc(NC(=O)COc2ccccc2)c1 was read as Sm TGR inh 9.1%, FBPA Giardia inh 4.6%, LmPK inhibitor -3.9%, TbPYK inhibitor 5.1% and CHX counter 27.9*.
`CCOc1ccccc1NC(=O)c1ccc2ccccc2c1` gave Sm TGR inh 2.7%, FBPA Giardia inh -7.0%, LmPK inhibitor 7.4%, TbPYK inhibitor 0.2% and CHX counter 22.9*.
Screening NC(N)=N/N=C/c1cc([N+](=O)[O-])ccc1O returned Sm TGR inh -19.5%, FBPA Giardia inh 0.3%, LmPK inhibitor -2.3%, Shiga toxin inh 10.8, TbPYK inhibitor -5.5% and CHX counter 11.8*.
O=C(COC(=O)c1cc2ccccc2oc1=O)Nc1cccc(S(=O)(=O)N2CCCCCC2)c1 was read as Sm TGR inh 5.3%, FBPA Giardia inh 0.1%, LmPK inhibitor -0.7%, Shiga toxin inh 64.1*, TbPYK inhibitor -5.8% and CHX counter 27.2*.
COc1ccc(C(=O)CSc2ccc(-c3ccco3)nn2)cc1 was read as Sm TGR inh 31.6µM*, FBPA Giardia inh -16.4%, LmPK inhibitor 1.3%, Shiga toxin inh -2.2, TbPYK inhibitor -20.5% and CHX counter -4.5.
COc1ccc(CNC(=O)c2nc(SC(C)C)ncc2Cl)cc1 was read as Sm TGR inh -3.9% and TbPYK inhibitor -8.5%.
For COc1ccc(CNc2ncnc3c2nnn3C)cc1 the results were Sm TGR inh 1.5% and TbPYK inhibitor 1.2%.
Screening Cc1nn(-c2ccccc2)c(N)c1N=O returned Sm TGR inh -25.6%, FBPA Giardia inh 4.9%, LmPK inhibitor 1.4%, Shiga toxin inh 16.9, TbPYK inhibitor -1.7% and CHX counter 0.8.
For Cc1cc(=O)n2[nH]c(NCc3ccc(F)cc3)nc2n1 the results were Sm TGR inh -1.1% and TbPYK inhibitor -3.4%.

Bioassay records: PubChem, National Center for Advancing Translational Sciences (NCATS)
